Measurements from PMC7862700, “An all-to-all approach to the identification of sequence-specific readers for epigenetic DNA modifications on cytosine”.

How the values were obtained:
Assay in all cases: DAPPL (digital affinity profiling via proximity ligation, sequencing); 10 mM Tris-HCl pH 7.5, 50 mM NaCl, 1 mM DTT, 4% glycerol, room temperature, 30 min; GST-TFs on glutathione beads, 16-mer random dsDNA library, 0.1% formaldehyde crosslink after washing; high values mean tight binding
Details in all cases: protein: recombinant; tags: N-terminal GST; dsDNA, one strand shown
[1] = target: T1, ERF (Homo sapiens, UniProt P50548 1-548)
T1 sequence: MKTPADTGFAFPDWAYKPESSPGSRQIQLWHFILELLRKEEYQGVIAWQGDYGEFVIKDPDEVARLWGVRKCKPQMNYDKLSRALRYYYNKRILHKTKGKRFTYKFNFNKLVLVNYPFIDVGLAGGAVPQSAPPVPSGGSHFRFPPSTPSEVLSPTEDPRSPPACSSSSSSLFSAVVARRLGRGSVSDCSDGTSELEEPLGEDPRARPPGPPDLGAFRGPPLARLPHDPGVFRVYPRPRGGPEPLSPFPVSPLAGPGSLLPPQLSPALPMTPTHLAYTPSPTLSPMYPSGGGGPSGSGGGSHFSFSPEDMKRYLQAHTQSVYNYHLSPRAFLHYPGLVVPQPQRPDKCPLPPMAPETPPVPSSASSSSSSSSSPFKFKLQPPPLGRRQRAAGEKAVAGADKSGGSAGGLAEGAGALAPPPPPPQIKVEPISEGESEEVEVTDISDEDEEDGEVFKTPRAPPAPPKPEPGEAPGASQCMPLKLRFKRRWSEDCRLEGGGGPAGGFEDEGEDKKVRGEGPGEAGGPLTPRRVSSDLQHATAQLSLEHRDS
Method in brief: (§1)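 Beads coated with glutathione captured GST-fused human transcription factors that had been expressed in yeast, and the factors were then given DNA barcodes and pooled with a tag-only sample. The pools were incubated with 200 nmole of a random double-stranded 16-mer DNA library in Tris/NaCl/DTT/glycerol buffer for 30 min at room temperature, washed, crosslinked with 0.1% formaldehyde and proximity-ligated with BsaI/T4 ligase at 37 °C for 1 h. PCR amplification and Illumina NextSeq500 sequencing came last. Binding signal is each hexamer's read frequency for a factor divided by its frequency for the tag-only sample.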

[2] = target: T2, ETV3L (Homo sapiens, UniProt Q6ZN32 1-361)
T2 sequence: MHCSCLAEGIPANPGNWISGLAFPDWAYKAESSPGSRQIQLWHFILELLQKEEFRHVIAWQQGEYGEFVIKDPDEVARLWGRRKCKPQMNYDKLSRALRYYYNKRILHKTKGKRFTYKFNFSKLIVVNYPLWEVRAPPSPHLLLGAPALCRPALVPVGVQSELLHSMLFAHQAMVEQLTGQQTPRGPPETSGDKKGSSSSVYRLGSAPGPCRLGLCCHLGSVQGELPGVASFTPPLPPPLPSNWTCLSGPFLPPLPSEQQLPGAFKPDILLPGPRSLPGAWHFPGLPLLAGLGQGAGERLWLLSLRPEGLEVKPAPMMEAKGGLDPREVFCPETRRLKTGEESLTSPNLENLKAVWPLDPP
Method in brief: as §1

[3] = target: T3, ETS2 (Homo sapiens, UniProt P15036 1-469)
T3 sequence: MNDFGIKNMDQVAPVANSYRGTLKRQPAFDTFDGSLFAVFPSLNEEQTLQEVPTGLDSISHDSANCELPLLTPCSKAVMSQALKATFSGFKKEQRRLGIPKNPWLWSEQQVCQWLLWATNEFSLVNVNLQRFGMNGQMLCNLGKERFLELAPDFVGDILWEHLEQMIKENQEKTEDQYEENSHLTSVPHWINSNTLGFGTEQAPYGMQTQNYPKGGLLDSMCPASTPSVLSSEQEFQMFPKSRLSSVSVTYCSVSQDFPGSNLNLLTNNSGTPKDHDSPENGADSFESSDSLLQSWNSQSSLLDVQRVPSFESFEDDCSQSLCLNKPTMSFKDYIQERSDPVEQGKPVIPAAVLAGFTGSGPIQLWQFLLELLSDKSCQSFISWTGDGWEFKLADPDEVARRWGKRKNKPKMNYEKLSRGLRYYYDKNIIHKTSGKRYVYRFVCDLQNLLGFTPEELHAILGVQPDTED
Method in brief: as §1

[4] = target: T4, SPDEF (Homo sapiens, UniProt O95238 1-335)
T4 sequence: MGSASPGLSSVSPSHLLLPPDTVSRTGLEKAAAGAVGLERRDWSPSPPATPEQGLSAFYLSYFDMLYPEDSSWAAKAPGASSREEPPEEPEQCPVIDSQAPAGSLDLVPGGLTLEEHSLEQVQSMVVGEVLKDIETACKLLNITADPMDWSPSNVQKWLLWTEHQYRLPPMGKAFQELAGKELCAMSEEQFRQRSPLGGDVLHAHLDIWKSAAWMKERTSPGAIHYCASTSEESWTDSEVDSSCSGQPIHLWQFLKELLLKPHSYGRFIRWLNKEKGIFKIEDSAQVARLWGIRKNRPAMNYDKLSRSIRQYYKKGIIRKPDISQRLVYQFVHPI
Method in brief: as §1

[5] = target: T5, ETV7 (Homo sapiens, UniProt Q9Y603 1-341)
T5 sequence: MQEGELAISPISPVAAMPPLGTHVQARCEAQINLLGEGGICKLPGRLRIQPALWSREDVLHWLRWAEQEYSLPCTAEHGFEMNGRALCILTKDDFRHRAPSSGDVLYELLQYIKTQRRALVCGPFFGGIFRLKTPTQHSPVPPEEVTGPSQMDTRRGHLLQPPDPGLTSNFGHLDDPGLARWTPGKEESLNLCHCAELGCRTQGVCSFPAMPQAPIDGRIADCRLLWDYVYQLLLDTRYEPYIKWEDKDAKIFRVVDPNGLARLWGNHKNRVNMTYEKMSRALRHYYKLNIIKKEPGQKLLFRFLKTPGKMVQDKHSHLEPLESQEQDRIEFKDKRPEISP
Method in brief: as §1

[6] = target: T6, ELF5 (Homo sapiens, UniProt Q9UKW6-2 1-255)
T6 sequence: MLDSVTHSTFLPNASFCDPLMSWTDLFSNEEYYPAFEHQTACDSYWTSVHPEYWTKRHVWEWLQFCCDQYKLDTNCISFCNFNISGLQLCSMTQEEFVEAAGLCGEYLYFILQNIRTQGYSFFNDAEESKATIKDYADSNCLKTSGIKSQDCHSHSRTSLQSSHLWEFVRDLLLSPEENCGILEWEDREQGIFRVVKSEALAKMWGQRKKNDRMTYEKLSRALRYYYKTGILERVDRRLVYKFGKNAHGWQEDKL
Method in brief: as §1

[7] = target: T7, ETV3 (Homo sapiens, UniProt P41162-2 1-143)
T7 sequence: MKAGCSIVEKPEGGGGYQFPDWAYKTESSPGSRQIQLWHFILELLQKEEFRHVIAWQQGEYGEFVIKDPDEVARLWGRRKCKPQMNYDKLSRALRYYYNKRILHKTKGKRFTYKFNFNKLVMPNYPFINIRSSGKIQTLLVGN
Method in brief: as §1

[8] = target: ETV6 (Homo sapiens, UniProt P41212 1-452)
ETV6, sequence (P41212 whole entry): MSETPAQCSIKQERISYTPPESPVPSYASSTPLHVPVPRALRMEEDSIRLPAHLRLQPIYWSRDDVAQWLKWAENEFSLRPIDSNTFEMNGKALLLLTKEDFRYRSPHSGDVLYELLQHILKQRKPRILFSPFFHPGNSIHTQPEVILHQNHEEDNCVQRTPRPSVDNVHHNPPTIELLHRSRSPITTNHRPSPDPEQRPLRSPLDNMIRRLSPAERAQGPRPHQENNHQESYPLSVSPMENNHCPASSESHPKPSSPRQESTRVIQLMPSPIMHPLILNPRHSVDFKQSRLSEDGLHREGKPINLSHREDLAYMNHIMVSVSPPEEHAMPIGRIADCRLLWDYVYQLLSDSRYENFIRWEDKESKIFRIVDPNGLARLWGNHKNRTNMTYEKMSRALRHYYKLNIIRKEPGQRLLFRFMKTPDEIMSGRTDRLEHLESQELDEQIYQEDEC
Method in brief: as §1

## ATCTGA
[1]
  binding signal: 1.2 fold enrichment (6-mer frequency, TF over GST control)
[2]
  binding signal: 1.19 fold enrichment (6-mer frequency, TF over GST control)
[3]
  binding signal: 1.17 fold enrichment (6-mer frequency, TF over GST control)
[4]
  binding signal: 1.1 fold enrichment (6-mer frequency, TF over GST control)
[5]
  binding signal: 1.04 fold enrichment (6-mer frequency, TF over GST control)
[6]
  binding signal: 1.08 fold enrichment (6-mer frequency, TF over GST control)
[7]
  binding signal: 1.06 fold enrichment (6-mer frequency, TF over GST control)
[8]
  binding signal: 1.13 fold enrichment (6-mer frequency, TF over GST control)

## CGATCC
[1]
  binding signal: 1.33 fold enrichment (6-mer frequency, TF over GST control)
[2]
  binding signal: 1.18 fold enrichment (6-mer frequency, TF over GST control)
[3]
  binding signal: 1.2 fold enrichment (6-mer frequency, TF over GST control)
[4]
  binding signal: 1.4 fold enrichment (6-mer frequency, TF over GST control)
[5]
  binding signal: 1.1 fold enrichment (6-mer frequency, TF over GST control)
[6]
  binding signal: 1.2 fold enrichment (6-mer frequency, TF over GST control)
[7]
  binding signal: 1.24 fold enrichment (6-mer frequency, TF over GST control)
[8]
  binding signal: 1.23 fold enrichment (6-mer frequency, TF over GST control)

## CCTTAT
[1]
  binding signal: 1.41 fold enrichment (6-mer frequency, TF over GST control)
[2]
  binding signal: 1.46 fold enrichment (6-mer frequency, TF over GST control)
[3]
  binding signal: 1.41 fold enrichment (6-mer frequency, TF over GST control)
[4]
  binding signal: 1.71 fold enrichment (6-mer frequency, TF over GST control)
[5]
  binding signal: 1.49 fold enrichment (6-mer frequency, TF over GST control)
[6]
  binding signal: 1.73 fold enrichment (6-mer frequency, TF over GST control)
[7]
  binding signal: 1.39 fold enrichment (6-mer frequency, TF over GST control)
[8]
  binding signal: 1.42 fold enrichment (6-mer frequency, TF over GST control)

## CCACGC
[1]
  binding signal: 1.12 fold enrichment (6-mer frequency, TF over GST control)
[2]
  binding signal: 1.17 fold enrichment (6-mer frequency, TF over GST control)
[3]
  binding signal: 1.24 fold enrichment (6-mer frequency, TF over GST control)
[4]
  binding signal: 1.17 fold enrichment (6-mer frequency, TF over GST control)
[5]
  binding signal: 1.15 fold enrichment (6-mer frequency, TF over GST control)
[6]
  binding signal: 1.11 fold enrichment (6-mer frequency, TF over GST control)
[7]
  binding signal: 1.16 fold enrichment (6-mer frequency, TF over GST control)
[8]
  binding signal: 1.15 fold enrichment (6-mer frequency, TF over GST control)

## GCACCC
[1]
  binding signal: 1.21 fold enrichment (6-mer frequency, TF over GST control)
[2]
  binding signal: 1.23 fold enrichment (6-mer frequency, TF over GST control)
[3]
  binding signal: 1.16 fold enrichment (6-mer frequency, TF over GST control)
[4]
  binding signal: 1.17 fold enrichment (6-mer frequency, TF over GST control)
[5]
  binding signal: 1.12 fold enrichment (6-mer frequency, TF over GST control)
[6]
  binding signal: 1.17 fold enrichment (6-mer frequency, TF over GST control)
[7]
  binding signal: 1.24 fold enrichment (6-mer frequency, TF over GST control)
[8]
  binding signal: 1.09 fold enrichment (6-mer frequency, TF over GST control)

## CCCTAA
[1]
  binding signal: 1.36 fold enrichment (6-mer frequency, TF over GST control)
[2]
  binding signal: 1.32 fold enrichment (6-mer frequency, TF over GST control)
[3]
  binding signal: 1.15 fold enrichment (6-mer frequency, TF over GST control)
[4]
  binding signal: 1.19 fold enrichment (6-mer frequency, TF over GST control)
[5]
  binding signal: 1.14 fold enrichment (6-mer frequency, TF over GST control)
[6]
  binding signal: 1.19 fold enrichment (6-mer frequency, TF over GST control)
[7]
  binding signal: 1.2 fold enrichment (6-mer frequency, TF over GST control)
[8]
  binding signal: 1.08 fold enrichment (6-mer frequency, TF over GST control)

## AGTGTT
[1]
  binding signal: 1.13 fold enrichment (6-mer frequency, TF over GST control)
[2]
  binding signal: 1.1 fold enrichment (6-mer frequency, TF over GST control)
[3]
  binding signal: 1.1 fold enrichment (6-mer frequency, TF over GST control)
[4]
  binding signal: 1.13 fold enrichment (6-mer frequency, TF over GST control)
[5]
  binding signal: 1.14 fold enrichment (6-mer frequency, TF over GST control)
[6]
  binding signal: 1.3 fold enrichment (6-mer frequency, TF over GST control)
[7]
  binding signal: 1.08 fold enrichment (6-mer frequency, TF over GST control)
[8]
  binding signal: 1.11 fold enrichment (6-mer frequency, TF over GST control)
